# Out of some 1,800 compounds screened, about 15 (0.8%) were called active. The list is a sample of the results. Entries with a potency or affinity are not part of this list. A number with no mark means an inactive call. The rule behind the calls is not given here.
# Assay: antiviral activity against H1N1 influenza, dose response, cell-based, strain KY136 (AID 540257)
# Conditions: H1N1 KY136 influenza antiviral cell assay, % inhibition; series mostly up to 40 µM; inhibition: at the top concentration
row,SMILES,inhibition [%]
1,CC(=O)NC(c1ccccc1)c1cc([N+](=O)[O-])c2cccnc2c1O (stereo not drawn),-0.23
2,Nc1[nH]c(N=NC(=O)c2ccccc2O)c2ccccc12,-1.36
3,COc1cc(-c2n[nH]c(=S)n2-c2cccc(C(F)(F)F)c2)cc(OC)c1OC,-0.46
4,CN1CCN(NC(=O)CN2C(=O)/C(=C/c3ccccc3Cl)SC2=S)CC1,0.15
5,O=C(CCCN1C(=O)/C(=C/c2ccc3c(c2)OCO3)SC1=S)Nc1ccc(C(=O)O)cc1,-1.62
6,CCOC(=O)c1ccc(Nc2c(CC)c(C)nc3ncnn23)cc1,-0.18
7,COc1ccccc1N1CCN(C(=O)CCCn2c(=O)[nH]c3ccsc3c2=O)CC1,-0.55
8,O=C1CCCC2=C1C1(CCCCC1)N=C(Nc1nc3ccccc3s1)N2,-0.46
9,O=C(O)c1cccc2c1/C(=N/O)c1ccccc1-2,-1.51
10,O=C(COC(=O)c1ccc([N+](=O)[O-])cc1)Nc1cccnc1Cl,2.51
11,C[n+]1c(/C=C/c2ccc(O)cc2)ccc2ccccc21,-0.74
12,COc1cc(C=NO)nc(-c2ccccn2)c1,-15.2
13,O=[N+]([O-])c1cccc(C=Nc2cc3c(cc2Br)OCCO3)c1,0.23
14,CCOc1ccccc1CNC(=O)c1ccc2c(c1)N(CC)CCS2,-6.06
15,Clc1ccc(-c2nnc(N3CCCC3)nn2)cc1,1.97
16,CCCS(=O)(=O)n1nc(-c2ccccc2)cc1N,1.16
17,O=C(Nc1ccc(N2CCOCC2)cc1)Nc1ccc(Cl)c(Cl)c1,-14.1
18,O=C1CC(c2ccccc2)Cc2nc(NCc3ccco3)ncc21 (stereo not drawn),13.9
19,Nc1nc(Nc2ccccc2)nc(NCc2ccco2)c1[N+](=O)[O-],-3.58
20,C=CC[n+]1c(/C=C2\C=Cc3cc(C)ccc3N2CC)ccc2ccccc21,-1.51
21,O=C1C(=C(c2ccccc2)c2ccccc2)Nc2ccccc21,4.26
22,O=C(CN1CCN(S(=O)(=O)c2ccccc2)CC1)Nc1ccc(N2CCOCC2)cc1,0.12
23,O=S(=O)(c1cccs1)N1CCN(CC(O)COc2cc(Cl)ccc2Cl)CC1 (stereo not drawn),-12.7
24,O=C(CCc1ccccc1)Nc1cc2c(cc1Cl)OCCO2,3.94

row,SMILES,inhibition [%]
1,O=C(COC(=O)[C@H](Cc1c[nH]c2ccccc12)NC(=O)c1cccs1)NCc1ccccc1,4.26
2,O=C(Nc1ccccc1C(=O)NCc1cccnc1)c1ccc(Cl)cc1Cl,-1.04
3,c1ccc(Cn2nnc3c(N4CCCCCC4)ncnc32)cc1,0
4,CCOC(=O)N1CCN(c2cc(=O)n(-c3ccc(C)cc3)c(=O)[nH]2)CC1,0.45
5,O=C1C(Nc2ccc(O)cc2)=C/C(=N/S(=O)(=O)c2cccs2)c2ccccc21,-5.8
6,O=C(NC(=S)NNC(=O)c1cnccn1)c1ccc(Cl)cc1,-2.73
7,O=C1CSC(=S)N1N=Cc1ccccc1O,-1.49
8,O=C(Nc1cccc(Cl)c1)c1cc(N=Nc2ccc([N+](=O)[O-])cc2Cl)ccc1O,-2.11
9,CC(=O)N1CCC(N(CCCOC(C)C)C(=O)Nc2ccc(Cl)cc2)CC1,0.58
10,CCOC(=O)c1c(C2CC2)csc1NC(=O)COC(=O)c1ccc[n+]([O-])c1,-0.55
11,COCc1cc(=O)[nH]c(Nc2nc3ccccc3o2)n1,0.12
12,O=[N+]([O-])c1ccc(O)c(/C=N/Nc2nn[nH]n2)c1,-2.43
13,Cc1ccc(C(=O)Nc2nc(-c3ccccn3)cs2)o1,-1.74
14,COc1ccc(CC(=O)N2N=C(C)CC2(O)c2cccnc2)cc1OC (stereo not drawn),0.64
15,CCOc1ccc(OCCOCCn2ccnc2)cc1,1.34
16,Cc1ccc(S(=O)(=O)N2CCN(C(=O)c3ccc(N4CCCC4)c([N+](=O)[O-])c3)CC2)cc1,-1.55
17,COc1ccc(CNC(=O)Cn2ccc([N+](=O)[O-])n2)cc1OC,1.93
18,CCN(C(C)=O)c1cnc(C=NNC(N)=S)c2ccccc12,-5.03
19,Cc1cc2ncn(C(=O)c3c(-c4ccccc4Cl)noc3C)c2cc1C,0.59
20,Oc1c(C(Nc2ccccn2)c2ccccn2)ccc2cccnc12 (stereo not drawn),-3.95
21,COc1ccc(N2CCN(CCNC(=O)Nc3ccc([N+](=O)[O-])cc3OC)CC2)cc1,-2.3
22,CCOc1ccc(N=Cc2c(O)cc(C)oc2=O)cc1,-0.39
23,CN(C)c1ccc(N=Nc2ccccc2C(=O)OCC(=O)N(C)c2ccccc2)cc1,1.62
24,NC(=O)NC(=O)CC1S/C(=N/N=C2\CSC(=O)N2)NC1=O (stereo not drawn),0.45

row,SMILES,inhibition [%]
1,CC(=O)Oc1ccc(NC(=O)Cc2ccccc2)cc1,-0.12
2,COc1ccc2cc3c(N)nn(C(=O)Cc4ccccc4OC)c3nc2c1,-1.82
3,CN(C)c1ccc(CN2CC=C(c3ccc(F)cc3)CC2)cc1,-1.04
4,CC(NS(C)(=O)=O)C(c1cccs1)N1CCN(c2ccccc2)CC1 (stereo not drawn),0.3
5,O=C(N/N=C/c1ccco1)Nc1ccccc1,0.15
6,Cc1ccccc1NC(=S)N/N=C/c1ccc(O)cc1O,-5.22
7,COc1ccc(C2C3=C(CC(C)(C)CC3=O)Oc3ncn(Cc4ccco4)c(=N)c32)cc1 (stereo not drawn),2.82
8,Cc1ccccc1CNC(=O)CCC(=O)N1CCOc2ccc(Cl)cc21,1.35
9,CCC(C)NC(=O)CN1C(=O)COc2ccc(S(=O)(=O)N3CCOCC3)cc21 (stereo not drawn),0.81
10,CS(=O)(=O)N1CCC(Oc2cccc(C(=O)NCCCC3CCCC3)c2)CC1,-2.3
11,CC(/C=C/c1ccccc1)=N\NC(=O)Cn1nc(C)cc1C,0
12,O=C(Cn1c(=O)c(C(F)(F)F)nc2ccccc21)N1CCC2(CC1)OCCO2,1.56
13,Cc1cccn2c(=O)c(C=C(C#N)C#N)c(N3CCN(c4ccccc4)CC3)nc12,0.28
14,CCCCN1C(=O)NC2NC(=O)NC21 (stereo not drawn),-2.02
15,CC(C)C(C(=O)Nc1ccccc1F)N1C(=O)c2ccccc2C1=O (stereo not drawn),0.58
16,O=C(Nc1ccccc1)c1ccc[n+](Cc2ccc([N+](=O)[O-])cc2)c1,2.67
17,O=C1C(NS(=O)(=O)c2cccs2)=C(N2CCN(c3ccccc3)CC2)C(=O)c2ccccc21,-2.3
18,Fc1cccc(Nc2ncnc3c2cnn3-c2ccccc2)c1,-16
19,O=C1c2ccccc2C(=O)c2c1cccc2N1CCOCC1,-0.45
20,O=C(N/N=C/C1C(=O)NC(=S)N(c2ccccc2)C1=O)c1cc(Br)c(O)c(Br)c1 (stereo not drawn),-1.19
21,CCOC(=O)c1sc(NC(=O)c2ccc3ncsc3c2)nc1C,4.13
22,O=[N+]([O-])c1cc(Br)c2nsnc2c1N1CCOCC1,4.84
23,CCOC(=O)CC(NS(=O)(=O)c1ccc(NC(C)=O)cc1)c1ccc(OCC)cc1 (stereo not drawn),2.13
24,CN(C)c1ccc(C=c2c3ccccc3n3c2c2c([n+]3C)CCCC2)cc1,-4.87

row,SMILES,inhibition [%]
1,O=C(NC1CC1)C(=O)c1c(-c2ccccc2)[nH]c2ccccc12,10.5
2,Cc1nn(Cc2ccccc2)c(C)c1N,0.83
3,S=c1sscc1-c1ccccc1,-0.7
4,COc1ccc(/C=C/C(=O)OCC(=O)NCCc2ccccc2)c(OC)c1,1.74
5,COc1ccc(S(=O)(=O)N2CCOCC2)cc1NC(=O)CN1CCN(C)CC1,1.93
6,COc1ccc(CSC2=NCCN2)cc1Cl,4.9
7,C=CCn1c(N)c(C(=O)NCCC2=CCCCC2)sc1=S,0.45
8,O=C(CN1C(=O)c2cccc3cccc(c23)C1=O)N1CCN(Cc2ccc3c(c2)OCO3)CC1,0.12
9,CCCn1nc([N+](=O)[O-])c(C(C#N)c2nc3ccccc3s2)c(Cl)c1=O (stereo not drawn),-5.69
10,Cc1c(N2C(=O)/C(=C/c3ccccc3)SC2=S)c(=O)n(-c2ccccc2)n1C,0.64
11,O=C(NCCN1CCOCC1)c1cc2sccc2n1Cc1ccc(Cl)cc1,-1.06
12,O=C(CSc1ccccc1)Nc1nnc(/C=C/c2ccccc2)s1,-1.63
13,CCOC(=O)CCSCC(=O)Nc1nnc(C)s1,-0.12
14,Cc1nc(CNS(=O)(=O)c2ccc3ccccc3c2)cs1,1.86
15,CCc1nccn1C(=O)c1cnn2c(C(F)F)cc(-c3ccc(C)cc3)nc12,-2.08
16,Cc1c(N/N=C(\C#N)C(=O)c2ccccc2)c(=O)n(-c2ccccc2)n1C,-2.12
17,COc1ccc2sc(NC(=O)c3ccco3)nc2c1,0.7
18,CCCc1ccc2oc(C(=O)NCc3nnc(C)o3)c(C)c2c1,-4.06
19,O=C(N/N=C/c1cc(Br)c(O)c(Br)c1O)c1cccnc1,-4.64
20,CCn1c(C(C)NC(=O)c2cccc(C)c2)nc2ccccc21 (stereo not drawn),2.67
21,COc1ccc(C(CCNCc2ccc(N(C)C)cc2)C(C)C)cc1 (stereo not drawn),-5.42
